Values joined by “and” are separate entries in the source; they are usually repeats but may differ in a detail not shown here. Equal entries are not always repeated. Inconclusive results are not listed. A structure can be active in one record and inactive in another. Active and inactive are the calls of the source. Unless noted, calls come from the whole dose curve.
What was measured:
[1] = Nuclear factor erythroid 2-related factor 2/antioxidant responsive element (Nrf2/ARE) small molecule agonists: qHTS cell viability counter screen in human keratinocytes (AID 1919968; active = well fitted curve in the direction sought with a large enough effect in the repeat runs; an effect the other way counts as inactive or inconclusive; note: nearly all actives have a fitted effect of over 55% in size; note: potency is the fitted concentration of half-maximal effect)
Summary of the method: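 HaCaT ARE reporter line, 1,500 cells/well; 5 h settle, 37 C/5% CO2; cpd in DMSO pinned; 23 h exposure; CellTiter-Fluor, 1 h; fluorescence.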

[2] = Nuclear factor erythroid 2-related factor 2/antioxidant responsive element (Nrf2/ARE) small molecule agonists: luciferase reporter gene qHTS assay in human keratinocytes (AID 1919969); note: nearly all actives have a fitted effect of over 35% in size; note: potency is the fitted concentration of half-maximal effect
[3] = biological target: Gonadotropin-releasing hormone receptor (Homo sapiens) (UniProt P30968); assay: Human gonadotropin-releasing hormone receptor (GnRHR) small molecule agonists, calcium flux assay in GnRHR-HEK293 cells (AID 1920063); note: nearly all actives have a fitted effect of over 35% in size
Summary of the method: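 GnRHR-HEK293, 1500 cells/well, 18 h 37 C/5% CO2; Ca dye 1 h 37 C; cpd pinned (DMSO), agonist mode; kinetic FL 480/540, 3 min, 1 s reads; 15 conc, n=3.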

[4] = biological target: KiSS-1 receptor (Homo sapiens) (UniProt Q969F8); assay: Human kisspeptin (KISS1R) small molecule agonists, calcium flux assay in KISS1R-HEK293 cells (AID 1920064; active = well fitted curve in the direction sought with a large enough effect in the repeat runs; an effect the other way counts as inactive or inconclusive)
Summary of the method: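 Stable human KISS1R HEK293 line; 18 h plating, 37 C/5% CO2; calcium dye 1 h 37 C; compound pin transfer; kinetic fluorescence Ex/Em 480/540, 3 min.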

[5] = G protein-coupled receptor (GPCR) small molecule agonists, calcium flux assay: HEK293 wild type cell line counter screen (AID 1920065)
Summary of the method: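 Kinetic fluorescence at Ex/Em 480/540, recorded every second over 3 min, served as the read-out after compound addition. Each compound was tested at 15 concentrations in triplicate on cells pre-loaded with calcium dye for 1 h.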

[6] = p53 small molecule agonists, cell-based qHTS assay with human liver microsomes: qHTS cell viability counter screen (AID 1963579); note: nearly all actives have a fitted effect of over 45% in size
Summary of the method: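 Seed p53RE-bla cells at 4,000 per well; incubate 5 h at 37 C; add compound, human liver microsomes and NADPH; incubate 16 h at 37 C; add CellTiter-Glo; after 30 min at room temperature, read luminescence.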

[7] = p53 small molecule agonists, cell-based qHTS assay with rat liver microsomes: qHTS cell viability counter screen (AID 1963580); note: nearly all actives have a fitted effect of over 45% in size; note: potency is the fitted concentration of half-maximal effect
Summary of the method: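 In HCT-116 cells carrying a p53 response element-bla reporter, compounds were metabolically activated in situ by rat liver microsomes with NADPH over 16 h. Cell ATP content then served as the cytotoxicity measure.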

[8] = p53 small molecule agonists, cell-based qHTS assay: qHTS cell viability counter screen (AID 1963581); note: nearly all actives have a fitted effect of over 45% in size
Summary of the method: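 HCT-116 p53RE-bla cells, 4,000/well, plated 5 h before compound pin transfer; 16 h at 37 C; bla substrate 2 h RT; then CellTiter-Glo, 30 min RT, luminescence.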

[9] = p53 small molecule agonists, cell-based qHTS assay (AID 1963582; active = well fitted activation curve with a large enough effect in the signal ratio in the repeat runs, not every such curve was filed as active; the % refers to the signal ratio)
Summary of the method: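 Reporter line: p53RE-bla. Pre-incubation 5 h, 37 C, 5% CO2; compound (DMSO, pin tool) 16 h, 37 C; B/G FRET substrate 2 h RT; fluorescence intensity read.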

[10] = biological target: 5-hydroxytryptamine receptor 2A (Homo sapiens) (UniProt P28223); assay: 5-hydroxytryptamine receptor 2A (HTR2A) small molecule agonists, cell-based qHTS assay (AID 1963587); note: nearly all actives have a fitted effect of over 30% in size
Summary of the method: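 HTR2A-CHO cells, plated 18 h at 37 C/5% CO2, dye-loaded 1 h at 37 C; compounds in DMSO added by pin tool (agonist mode). Intracellular calcium flux read as kinetic fluorescence on FDSS over 2 min at 1 s intervals.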

[11] = biological target: Muscarinic acetylcholine receptor M1 (Homo sapiens) (UniProt P11229); assay: Cholinergic receptor muscarinic 1 (CHRM1) small molecule antagonists, cell-based qHTS assay (AID 1963588); note: nearly all actives have a fitted effect of over 40% in size; note: potency is the fitted concentration of half-maximal effect
Summary of the method: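 CHRM1-CHO calcium-flux assay, antagonist mode. Cells were seeded 18 h, dye-loaded 1 h at 37 C and given compound for 5 min at RT, then acetylcholine was added at 50nM. FDSS fluorescence was read 3 min; 15 concentrations, three runs.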

[12] = biological target: Muscarinic acetylcholine receptor M1 (Homo sapiens) (UniProt P11229); assay: Cholinergic receptor muscarinic 1 (CHRM1) small molecule agonists, cell-based qHTS assay (AID 1963589); note: nearly all actives have a fitted effect of over 35% in size
Summary of the method: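 Human M1 in stable CHO line; 18 h plating, 1 h dye load 37 C; cpd added (agonist mode); Ca2+ fluorescence kinetic read, 1 s intervals; 15 conc, 3 runs.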

[13] = cAMP Responsive Elements (CRE) small molecule antagonists, cell-based qHTS assay (AID 1963591; active = well fitted inhibition curve with a large enough effect in the signal ratio in the repeat runs, not every such curve was filed as active; the % refers to the signal ratio; note: potency is the fitted concentration of half-maximal effect)
Summary of the method: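 Beta-lactamase reporter read by FRET substrate (LiveBLAzer B/G) after 2 h at room temperature. CRE-bla HEK293T cells had received compound plus 0.25 uM (final) NKH477 for 3 h at 37 °C.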

[14] = biological target: Beta-2 adrenergic receptor (Homo sapiens) (UniProt P07550); assay: Adrenergic beta2 receptor (ADRB2) small molecule antagonists, cell-based qHTS assay (AID 1963592); note: series mostly up to about 92 µM; nearly all actives have a fitted effect of over 50% in size
Summary of the method: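 Cells (CHO, stable ADRB2 overexpression) incubated 18-20hr at 37C; compounds added from DMSO; agonist mix (1nM isoproterenol, 100uM IBMX, 25uM Ro-20-1724) added; 0.5hr RT; d2-cAMP and anti-cAMP-cryptate added; 1hr RT; 665/615 nm read.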

[15] = biological target: Beta-2 adrenergic receptor (Homo sapiens) (UniProt P07550); assay: Adrenergic beta2 receptor (ADRB2) small molecule agonists, cell-based qHTS assay (AID 1963593);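 note: CHO cells stably overexpressing human ADRB2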
Summary of the method: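 CHO cells stably over-expressing ADRB2 were plated overnight at 37C, then dosed with compounds plus a stimulation mix containing 100uM IBMX and 25uM Ro-20-1724 for 0.5hr at room temperature. cAMP was measured by HTRF competition, 1hr.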

[16] = biological target: D(2) dopamine receptor (Homo sapiens) (UniProt P14416); assay: Dopamine D2 receptor (DRD2) small molecule antagonists, cell-based qHTS assay (AID 1963595; active = well fitted inhibition curve with a large enough effect in the signal ratio in the repeat runs, with a control signal flat; the % refers to the signal ratio)
Summary of the method: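 HTRF cAMP read-out at 665 and 620 nm emission (340 nm excitation). Antagonist mode: compounds were tested against 12 nM quinpirole in DRD2-HEK293 cells, with 200 nM NKH477 raising cAMP and 0.1 mM Ro20-1724 blocking its breakdown.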

[17] = biological target: 5-hydroxytryptamine receptor 2A (Homo sapiens) (UniProt P28223); assay: 5-hydroxytryptamine receptor 2A (HTR2A) small molecule antagonists, cell-based qHTS assay (AID 1963586); note: nearly all actives have a fitted effect of over 45% in size
Summary of the method: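 Antagonist-mode intracellular calcium assay: DOI (4 nM) added after 5 min compound pre-incubation at room temperature to dye-loaded HTR2A-CHO cells. Fluorescence followed for 3 min, sampled every second.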

[18] = cAMP Responsive Elements (CRE) small molecule agonists, cell-based qHTS assay (AID 1963590)
Summary of the method: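 HEK 293T CRE-bla, 2,000 cells/well, 18 h preincubation 37 C/5% CO2; cpds (DMSO) pinned, 3 h; LiveBLAzer B/G FRET substrate, 2 h RT.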

[19] = biological target: D(2) dopamine receptor (Homo sapiens) (UniProt P14416); assay: Dopamine D2 receptor (DRD2) small molecule agonists, cell-based qHTS assay (AID 1963594); note: nearly all actives have a fitted effect of over 35% in size
Summary of the method: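 HEK293 cells stably expressing DRD2 were cultured 24 h at 37 C, then given Ro20-1724 (0.1 mM final) and compounds for 10 min at room temperature. NKH477 (200nM) was then added for 30 min. cAMP was read by HTRF.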

[20] = p53 small molecule agonists, cell-based qHTS assay with rat liver microsomes (AID 1963578)
Summary of the method: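 Fluorescence from a beta-lactamase reporter under a p53 response element was measured after cells had been incubated 16 h at 37 C with test compound and rat liver microsomes plus NADPH (0.5 mg/mL final each).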

Measured: Potency

Chain of KiSS-1 receptor (Homo sapiens) (Q969F8 whole entry, looked up): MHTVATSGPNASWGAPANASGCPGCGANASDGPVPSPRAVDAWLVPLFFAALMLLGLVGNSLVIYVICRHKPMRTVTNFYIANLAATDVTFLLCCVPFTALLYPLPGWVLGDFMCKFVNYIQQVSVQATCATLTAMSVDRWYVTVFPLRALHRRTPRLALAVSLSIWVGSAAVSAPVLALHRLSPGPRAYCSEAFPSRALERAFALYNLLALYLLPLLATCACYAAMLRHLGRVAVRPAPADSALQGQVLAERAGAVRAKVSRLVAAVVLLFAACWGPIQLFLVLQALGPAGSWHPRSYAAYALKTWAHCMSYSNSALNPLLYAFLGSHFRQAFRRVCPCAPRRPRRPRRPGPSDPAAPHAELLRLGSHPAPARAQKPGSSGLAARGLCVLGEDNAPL
Chain of Gonadotropin-releasing hormone receptor (Homo sapiens) (P30968 whole entry, looked up): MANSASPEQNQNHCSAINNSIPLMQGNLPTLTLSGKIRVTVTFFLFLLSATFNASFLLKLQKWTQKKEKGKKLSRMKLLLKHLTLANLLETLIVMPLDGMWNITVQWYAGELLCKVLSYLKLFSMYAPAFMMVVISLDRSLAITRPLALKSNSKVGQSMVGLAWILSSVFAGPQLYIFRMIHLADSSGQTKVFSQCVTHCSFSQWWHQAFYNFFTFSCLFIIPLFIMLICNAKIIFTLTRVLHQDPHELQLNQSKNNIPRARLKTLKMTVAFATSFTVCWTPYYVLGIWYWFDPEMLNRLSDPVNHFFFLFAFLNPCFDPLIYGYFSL
Chain of D(2) dopamine receptor (Homo sapiens) (P14416 whole entry, looked up): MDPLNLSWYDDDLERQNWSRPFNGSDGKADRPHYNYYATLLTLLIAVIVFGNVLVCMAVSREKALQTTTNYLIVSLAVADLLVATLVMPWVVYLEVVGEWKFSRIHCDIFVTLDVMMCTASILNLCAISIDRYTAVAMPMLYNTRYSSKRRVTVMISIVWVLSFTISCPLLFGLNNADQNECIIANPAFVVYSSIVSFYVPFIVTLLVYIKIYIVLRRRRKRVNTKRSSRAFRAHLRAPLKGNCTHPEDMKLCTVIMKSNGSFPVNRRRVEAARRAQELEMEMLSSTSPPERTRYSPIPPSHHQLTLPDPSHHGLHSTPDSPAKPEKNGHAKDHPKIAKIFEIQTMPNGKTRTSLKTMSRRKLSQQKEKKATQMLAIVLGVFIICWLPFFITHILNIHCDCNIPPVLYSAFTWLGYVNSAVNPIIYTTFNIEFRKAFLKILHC
Chain of Beta-2 adrenergic receptor (Homo sapiens) (P07550 whole entry, looked up): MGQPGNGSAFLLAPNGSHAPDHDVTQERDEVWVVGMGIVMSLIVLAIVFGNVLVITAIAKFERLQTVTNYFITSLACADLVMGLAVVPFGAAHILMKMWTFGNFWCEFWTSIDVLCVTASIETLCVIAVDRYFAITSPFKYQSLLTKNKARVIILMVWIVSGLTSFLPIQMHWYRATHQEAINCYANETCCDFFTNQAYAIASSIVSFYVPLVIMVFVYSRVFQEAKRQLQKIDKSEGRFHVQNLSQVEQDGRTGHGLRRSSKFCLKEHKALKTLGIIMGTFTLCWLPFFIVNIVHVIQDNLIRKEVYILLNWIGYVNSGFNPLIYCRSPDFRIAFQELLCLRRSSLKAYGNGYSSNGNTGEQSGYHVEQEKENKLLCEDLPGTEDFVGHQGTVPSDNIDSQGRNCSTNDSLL
Chain of 5-hydroxytryptamine receptor 2A (Homo sapiens) (P28223 whole entry, looked up): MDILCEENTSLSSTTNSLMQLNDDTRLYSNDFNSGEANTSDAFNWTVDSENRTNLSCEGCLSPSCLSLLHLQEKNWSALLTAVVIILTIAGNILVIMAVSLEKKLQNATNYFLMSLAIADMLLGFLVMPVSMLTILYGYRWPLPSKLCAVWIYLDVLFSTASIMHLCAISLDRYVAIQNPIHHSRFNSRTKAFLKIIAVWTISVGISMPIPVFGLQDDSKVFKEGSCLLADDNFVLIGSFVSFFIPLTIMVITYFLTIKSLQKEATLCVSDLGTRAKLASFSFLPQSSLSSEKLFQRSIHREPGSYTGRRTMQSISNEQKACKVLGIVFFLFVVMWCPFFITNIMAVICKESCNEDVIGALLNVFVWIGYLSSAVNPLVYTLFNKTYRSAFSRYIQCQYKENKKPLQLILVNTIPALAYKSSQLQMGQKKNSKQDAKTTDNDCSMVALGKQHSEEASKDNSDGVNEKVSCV
Chain of Muscarinic acetylcholine receptor M1 (Homo sapiens) (P11229 whole entry, looked up): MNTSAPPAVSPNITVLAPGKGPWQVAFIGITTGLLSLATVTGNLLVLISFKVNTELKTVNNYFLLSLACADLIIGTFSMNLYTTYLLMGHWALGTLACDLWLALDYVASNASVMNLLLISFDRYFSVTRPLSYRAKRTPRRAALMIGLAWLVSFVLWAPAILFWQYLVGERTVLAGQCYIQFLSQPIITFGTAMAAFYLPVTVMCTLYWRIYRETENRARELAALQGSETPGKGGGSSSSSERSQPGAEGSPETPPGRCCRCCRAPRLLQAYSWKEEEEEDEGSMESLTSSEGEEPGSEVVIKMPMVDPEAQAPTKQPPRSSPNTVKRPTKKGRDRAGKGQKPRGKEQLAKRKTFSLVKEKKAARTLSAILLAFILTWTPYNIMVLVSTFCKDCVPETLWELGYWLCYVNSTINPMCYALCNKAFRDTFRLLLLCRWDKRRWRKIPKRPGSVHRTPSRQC

COc1ccc(C(Cl)=C(c2ccc(OC)cc2)c2ccc(OC)cc2)cc1
not listed: [17] | [18] | [19] | [20]
inactive: all other assays above

[Na+]
not listed: [14] | [20]
inactive: all other assays above

CC(C)(C)c1cccc(C(C)(C)C)c1O
231 nM (active) and inactive: [11]
not listed: [15]
inactive: all other assays above

CCCCC(CC)CO (stereo unspecified)
not listed: [14]
inactive: all other assays above

O=S(=O)(O)c1ccc2cc(O)ccc2c1
not listed: [20]
inactive: all other assays above

CCCCCCc1ccc(O)cc1O
48.7 µM (active) and inactive: [1]
not listed: [10] | [17] | [20]
inactive: all other assays above

C=CCOC(=O)c1ccccc1C(=O)OCC=C
not listed: [20]
inactive: all other assays above

Nc1ncn([C@@H]2O[C@H](CO)[C@@H](O)[C@H]2O)c(=O)n1
active: [2] 30.6 µM and 7.5 µM | [13] 40.3 µM
not listed: [9] | [10] | [11] | [12] | [15] | [17] | [20]
inactive: all other assays above

C=CCOC(=O)CC(C)C
inactive: all assays above

Oc1ccc(Cc2ccccc2O)cc1
36.8 µM (active) and inactive: [7]
not listed: [6] | [14] | [20]
inactive: all other assays above

CCOC(=O)NNc1nncc2ccccc12
not listed: [16] | [17] | [20]
inactive: all other assays above

Cc1ccc(C(C)C)c(O)c1
not listed: [15] | [20]
inactive: all other assays above

CC(=O)c1nccs1
inactive: all assays above

c1ccc2c(c1)Cc1ccccc1-2
not listed: [15]
inactive: all other assays above

Reference: PubChem BioAssay (Tox21)
